Compound activity deposited in PubChem BioAssay by National Center for Advancing Translational Sciences (NCATS).
Only some compounds are listed: those with a hit (about 1.1% of all), similar ones and a draw of the others.
RXFP1 agonist: activates the human relaxin receptor RXFP1; HEK293T-RXFP1 cAMP TR-FRET, 30 min; response scale: percent of porcine relaxin response, buffer zero; Potency, µM (top dose mostly 57.5 µM), actives largely listed as activators; actives 0.3% (n = 370,000); note: nearly all actives have a fitted effect of over 60% in size
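HEK293 cells stably expressing RXFP1, treated 30 min at 37C with compounds plus PDE4 inhibitor Ro 20174; cAMP measured by HTRF TR-FRET. Normalized to buffer and 29 nM porcine relaxin; EC50 by Hill fit.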
p53 reactivation: restores transcriptional activity of mutant p53; Potency, µM (series often up to 92.2 µM), actives largely listed as activators; H1299 p53-A138V BP100-luciferase reporter, luminescence, 24 h; actives 0.063% (n = 320,000); note: nearly all actives have a fitted effect of over 45% in size
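H1299 (p53-null), stable ts p53-A138V + BP100-Luc; 1000 cells/well, Opti-MEM/10% FBS; cpd 4 pt, 1:5; 24 h, 37 deg C, 5% CO2; detection reagent 10 min RT; luminescence.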
Tb PFK inh: blocks T. brucei phosphofructokinase | O15648 | T. brucei PFK, ADP-Glo luminescence | Potency, µM (doses to about 57.5 µM), actives largely listed as inhibitors | actives 0.17% (n = 330,000) | AID 485367; note: nearly all actives have a fitted effect of over 60% in size
Target sequence (O15648 whole entry, looked up): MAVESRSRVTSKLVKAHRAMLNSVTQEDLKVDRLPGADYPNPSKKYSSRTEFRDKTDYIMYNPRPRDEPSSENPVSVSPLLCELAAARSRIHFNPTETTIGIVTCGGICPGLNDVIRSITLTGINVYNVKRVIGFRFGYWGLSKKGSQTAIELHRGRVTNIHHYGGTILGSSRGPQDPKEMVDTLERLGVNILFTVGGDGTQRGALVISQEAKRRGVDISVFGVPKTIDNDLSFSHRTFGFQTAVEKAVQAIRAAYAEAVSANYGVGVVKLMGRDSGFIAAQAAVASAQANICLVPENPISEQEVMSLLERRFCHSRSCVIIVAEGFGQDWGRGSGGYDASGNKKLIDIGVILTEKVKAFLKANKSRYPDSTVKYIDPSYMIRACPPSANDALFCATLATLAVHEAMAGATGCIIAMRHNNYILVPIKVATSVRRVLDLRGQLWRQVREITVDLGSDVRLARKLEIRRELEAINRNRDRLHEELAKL
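Activity is normalized to no-enzyme wells (full inhibition) and 1.25 nM enzyme wells (no inhibition). Reaction: 0.5 mM F6P, 0.1 mM ATP, 45 min RT, ADP-Glo luminescence; concentration-response curves fitted and classed by quality.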
gsp agonist: activates gsp, the McCune-Albright syndrome mutation. gsp mutant cells, cAMP HTRF, 30 min. Potency, µM (titrated, usually from 76.9 µM), most hits filed as activators. actives 0.13% (n = 340,000); active = well fitted activation curve with a large enough effect; inconclusive = small, poorly fitted or top-dose-only effect, or another doubt; inactive = no such curve, though single readings can be large or run the other way; cell line not stated here;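 note: phosphodiesterase inhibitor Ro 20-1724 added with compounds to block cAMP breakdown; nearly all actives have a fitted effect of over 60% in size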
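Cells in DMEM/10% FBS with G418 were pretreated with compounds in DMSO plus […] (300 uM stock) for 30 min at 37C. cAMP was measured by HTRF (cAMP-d2 plus anti-cAMP antibody-K) after 30 min at room temperature.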
RXFP1 antagonist: blocks the human relaxin receptor RXFP1. Q9HBX9. HEK293-RXFP1, relaxin-stimulated cAMP HTRF, 30 min; active compounds read low. activity change, negative = inhibition, % at 57.5 µM. actives 0.59% (n = 350,000). AID 1259400;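 active = activity change of -60% or lower, but not beyond a set lower limit; inconclusive = change between -60% and -40%, or beyond the set limit; inactive = change above -40%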
gsp antag: gsp mutant antagonism. Potency, µM (highest dose often 76.9 µM), actives largely listed as inhibitors. gsp-mutant cells, cAMP HTRF, 30 min. actives 0.4% (n = 340,000); calls by dose curve; cell line not stated here;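 note: intracellular cAMP measured with PDE inhibitor Ro 20-1724 present during compound exposure; nearly all actives have a fitted effect of over 65% in size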
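Measurement of cellular cAMP by homogeneous time-resolved fluorescence following a 30 min compound exposure at 37C. The PDE inhibitor […] was present throughout; the assay buffer was DPBS with 0.05% BSA and 0.005% Tween 20.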
A number is an active result; n = inactive; u = inconclusive; x = no result given; [ ] = another dose, or the depositor's remark. Unless noted, calls come from the whole dose curve; as a rule, active = well fitted curve in the direction sought with a large enough effect; inconclusive = small, poorly fitted or top-dose-only effect, or another doubt; inactive = no such curve, though single readings can be large; an effect the other way counts as inactive or inconclusive.

SMILES	RXFP1 agonist	p53 reactivation	Tb PFK inh	gsp agonist	RXFP1 antagonist	gsp antag
O=C(N/N=C/C1CC=CCC1)c1ccccc1O (stereo unspecified)	n	n	n	n	n	n
CC(=O)Nc1ccc(NC(=O)C(C)OC(=O)/C(C#N)=C/c2ccc(N(C)C)cc2)cc1 (stereo unspecified)	n	n	n	u	n	n
Cc1ccccc1C(=O)c1cccn1CC(=O)NCCN1CCN(c2cccc(C)c2C)CC1	n	n	n	n	-68.7	n
Cc1ccc(CN2CCN(Cc3cccn3-c3ccc(Cl)cn3)CC2CCO)o1 (stereo unspecified)	n	n	n	n	n	n
O=C(O)CSc1nnc(-c2cccnc2)n1Cc1ccccc1	n	n	n	n	n	n
COc1nc(Cl)cn(-c2ccc(C)cc2)c1=O	n	n	n	n	n	n
COc1ccc(Cn2c(-c3ccc(C)cc3)nc3c(c(=O)c4ccccc4n3C)c2=O)cc1	n	n	n	n	n	25.1µM
Cc1c(N=Nc2c(-c3ccc([N+](=O)[O-])cc3)[nH]n(C(N)=S)c2=O)cccc1[N+](=O)[O-]	n	n	n	n	n	8.91µM
Cc1ccc(CNC(=O)CCS(=O)(=O)c2ccc(Br)cc2)cc1	n	n	u	n	n	n
Cc1cc(O)c(CN2CCN(c3ccccc3)CC2)c2oc(=O)cc(C)c12	18µM	x	x	x	n	x
CCCCN1C(=O)C(CC(=O)NCCN2CCOCC2)CC(C(=O)N(C(C)C)C(C)C)=C1C (stereo unspecified)	x	x	x	n	n	x
CCN(CC)S(=O)(=O)c1cccc(N=Nc2c(O)c3ccccc3oc2=O)c1	15.8µM	n	n	u	n	n
Cc1c(-c2ccccc2)c(=O)oc2c(CN3CCCC3)c(O)ccc12	n	x	x	x	n	x
O=C/C=C/c1c(-c2ccccc2)cc2oc3ccccc3cc1-2	n	n	n	n	-90.5	n
Cc1ccc(CS(=O)(=O)c2ncc(Cl)c(C(=O)Nc3nnc(C(C)C)s3)n2)cc1	n	n	n	n[15.4 µM]	-93	18µM
CC(=O)Nc1cccc(NC(=O)CSc2nc3c(c(=O)n(C)c(=O)n3C)n2C)c1	28.2µM	n	n	n[15.4 µM]	n	n
Cc1nc(SC(C)C(=O)Nc2ccccc2Cl)cc(-c2ccccc2)n1 (stereo unspecified)	n	x	x	x	-72.2	x
COc1ccc(N2CCN(C(=O)CC(C)S(=O)(=O)c3ccc4c(c3)NC(=O)CO4)CC2)cc1 (stereo unspecified)	n	n	n	n	n	u
Cc1cc(C)c2sc(N(CCCN(C)C)C(=O)c3ccc(S(=O)(=O)N(C)C4CCCCC4)cc3)nc2c1	n	n	n	n[15.4 µM]	-84.4	n
COc1cccc(-n2nnnc2S(C)(=O)=O)c1	n	n	n	n	n	n
CCC(=O)c1ccc(OCC(O)Cn2c(C)nc3ccccc32)cc1 (stereo unspecified)	n	n	n	28.2µM	n	n
CCc1ccc(NC(=O)CCC(=O)c2ccccc2)cc1	n	n	n	n	n	35µM
O=[N+]([O-])c1ccc(C=Nc2ccc(Cl)c([N+](=O)[O-])c2)s1	n	n	24µM	x	x	x
COc1ccccc1CN1CCC(CNC(=O)c2cnn(-c3ccc(C)c(C)c3)c2C2CCN(C(=O)OC(C)(C)C)CC2)CC1	n	x	x	x	u	x
O=C(O)c1ccc(Cn2c(SCc3cc(=O)n4cc(Br)ccc4n3)nc3ccsc3c2=O)cc1	15.8µM	n	n	x	x	x
SMILES	RXFP1 agonist	p53 reactivation	Tb PFK inh	gsp agonist	RXFP1 antagonist	gsp antag
CCN=c1sc2ccccc2n1CC(O)COc1ccccc1 (stereo unspecified)	n	n	n	n	-67.9	n[15.4 µM]
COc1cccc2sc(Nc3nc(-c4ccccn4)cs3)nc12	n	25.1µM	n	x	x	x
Cc1ccc(NS(=O)(=O)c2ccc3nc(-c4ccccc4)[nH]c3c2)c(Br)c1	n	x	x	x	x	x
CCOc1ccccc1NC(=O)COc1coc(CN2CCc3ccccc3C2)cc1=O	n	n	n	n[15.4 µM]	n	n
O=C(N/N=C/C1CC=CCC1)c1ccc(Cl)cc1O (stereo unspecified)	n	31.6µM	n	n	n	n
CC(COc1ccccc1)OC(=O)Nc1ccccc1 (stereo unspecified)	x	x	x	n[15.4 µM]	n	n
CCOC(=O)c1cccc(NC(=O)CCc2nnc3ccc(N4CCCCC4)nn23)c1	n	n	n	35.5µM	n	n
O=C(N/N=C/c1ccc2c(c1)OCO2)c1ccc(Br)o1	n	3.2µM	u	n	n	n
